Experimental data reported in PMC7819943, “Rice protein-binding microarrays: a tool to detect cis-acting elements near promoter regions in rice”.
Over roughly 68,000 sequences, “fluorescence intensity (a.u.)” has its median near 9,100; the highest 2% begin near 16,000. What follows is part of a selection rich in the highest values, with near analogues and random picks from the rest.

biological target: OsWRKY34 (Oryza sativa, UniProt Q0JBA9 1-250); assay: protein-binding microarray (RPBM); PBS, 2% BSA, 51.3 ng/ul salmon testes DNA, 50 uM zinc acetate, 200 nM TF, 25 C, 1 h; high values mean tight binding; settings: protein: recombinant; tags: N-terminal polyhistidine and DsRed monomer fusion (pET32a); label: CyDye5-dUTP incorporated in the synthesized complementary strand; 3' TTTTT single-stranded linker to array surface; dsDNA, one strand shown
Sequence (Q0JBA9 entry or part of it): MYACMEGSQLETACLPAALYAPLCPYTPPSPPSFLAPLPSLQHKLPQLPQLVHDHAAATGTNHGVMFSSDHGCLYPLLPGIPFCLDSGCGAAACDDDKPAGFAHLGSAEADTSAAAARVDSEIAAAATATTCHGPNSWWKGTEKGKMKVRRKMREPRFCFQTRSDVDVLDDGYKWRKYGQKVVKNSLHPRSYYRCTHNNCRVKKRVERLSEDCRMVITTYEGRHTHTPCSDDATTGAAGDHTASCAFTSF
In short: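 Transcription factors were made in E. coli BL21-CodonPlus as N-terminal fusions to a polyhistidine tag and DsRed, then purified on Ni–NTA. After primer extension with Cy5-dUTP and blocking with 2% BSA, a custom Agilent array was exposed for 1 h at 25 °C to 200 nM protein in PBS, 2% BSA, salmon testes DNA and 50 µM zinc acetate. Washed arrays were scanned on an Axon 4000B, and the binding signal is per-feature fluorescence intensity in arbitrary units.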

Sequence | binding signal
ACTTTGTCACTTGACTTATTCTCTGGCCGTGCGTATAAATCGGAGTCACCTAGTGCAG | 8150 fluorescence intensity (a.u.)
CTCTCGCTCTTTTATTTTTTTTCCTTGTTTCCTTTCGTGTCGGAGTCACCTAGTGCAG | 12100 fluorescence intensity (a.u.)
CTTGTTGATGTGGGTGTTTCTTGGTCGATCCTTCTTGTTTCGGAGTCACCTAGTGCAG | 8330 fluorescence intensity (a.u.)
ATATATATATATATATATATACATACATATACACACACACCGGAGTCACCTAGTGCAG | 8050 fluorescence intensity (a.u.)
TCCCACCCGCTGCCACCAAAACCCTCCCCGCGCCCGGTCCCGGAGTCACCTAGTGCAG | 10500 fluorescence intensity (a.u.)
TATGATATGTGTGCCTCAGTTGTTGTGCTTGCTGATGTGTCGGAGTCACCTAGTGCAG | 9730 fluorescence intensity (a.u.)
AACCTACTAGCTAGCTTAGTGTACTCTGTGTACTGTATATCGGAGTCACCTAGTGCAG | 8190 fluorescence intensity (a.u.)
GAGGGTGGGTGCTTGCTGGCCAGACATTAAAACAATGTGTCGGAGTCACCTAGTGCAG | 9670 fluorescence intensity (a.u.)
TTTGTTTGGTAAAATTTTTGGTGGGGATTGGAGTTGGAAACGGAGTCACCTAGTGCAG | 9440 fluorescence intensity (a.u.)
TCCTCTACTGGTTCTACGTCTTCTCATAATCAACCCAAATCGGAGTCACCTAGTGCAG | 11700 fluorescence intensity (a.u.)
GTGGGCATGATTTTCTTCTGTTTTCTCGTTTTAATTTTTTCGGAGTCACCTAGTGCAG | 20100 fluorescence intensity (a.u.)
GGTTTGCCGTCGTCGGCGTCGGCCGCTGCCTCGCGCGCGCCGGAGTCACCTAGTGCAG | 9230 fluorescence intensity (a.u.)
AAGACACAGCTTCAACACGTAACCTATGCACTACACACTACGGAGTCACCTAGTGCAG | 11700 fluorescence intensity (a.u.)
CCTTTTGTCAGTCTAGCCAAAGATCTAGGATCTTCAACACCGGAGTCACCTAGTGCAG | 8100 fluorescence intensity (a.u.)
CACTTCACCTTTTTTGCAAGATGCTACTACTAATTACTAACGGAGTCACCTAGTGCAG | 10400 fluorescence intensity (a.u.)
TTTTTACACGCGTTTTTTTTACATTGTCGTTTTTTTTTTGCGGAGTCACCTAGTGCAG | 13500 fluorescence intensity (a.u.)
GGAGGAGGAGGTGGTGGTGGTGGTGAAGCCGCGGAGGTGCCGGAGTCACCTAGTGCAG | 18000 fluorescence intensity (a.u.)
CGGGCGGATGAGGGGCGGCGATGGGCGGGCAAGGGGCGTGCGGAGTCACCTAGTGCAG | 12500 fluorescence intensity (a.u.)
TGGGTTTTACGGTTTTACCCTCTCGGGCTTGAGGGGAGAGCGGAGTCACCTAGTGCAG | 47600 fluorescence intensity (a.u.)
CCCTAAATATTTGACGCCGTTGACTTTTTTAAATATGTTTCGGAGTCACCTAGTGCAG | 27300 fluorescence intensity (a.u.)
TGTTCTTGAGTTGCTTATATATGGCCTTCTAGCTCAGCTCCGGAGTCACCTAGTGCAG | 8540 fluorescence intensity (a.u.)

Sequence | binding signal
GCATCACTATTCACTCCATGTTCTCTCTTCCTACTCTCCACGGAGTCACCTAGTGCAG | 8250 fluorescence intensity (a.u.)
CTTATGTCTCACTAAATATTTACTTTTGCCATCGGCAAATCGGAGTCACCTAGTGCAG | 8080 fluorescence intensity (a.u.)
AAGATTTGCTGGGAGGGTGGGGTGGGGATTAGTCCCTAAACGGAGTCACCTAGTGCAG | 24500 fluorescence intensity (a.u.)
AGATGGTGTTTGGATGGGAGGGATTTATTTTAGTCCCTCTCGGAGTCACCTAGTGCAG | 10200 fluorescence intensity (a.u.)
CTTCGTTTTTTAATAGATGACGCCGTTGACTTTTTCTCACCGGAGTCACCTAGTGCAG | 22000 fluorescence intensity (a.u.)
CTCTTTTTTTTTCTTCCACTACGCTCCAAAACTTCTCTCCCGGAGTCACCTAGTGCAG | 8790 fluorescence intensity (a.u.)
TCTTCCCGCCTTTTTTTTCTTTGTTATTTTTCTTTTTTTTCGGAGTCACCTAGTGCAG | 18000 fluorescence intensity (a.u.)
TTACAACAAAACTAAGTAGGGGTGGGTATTTGCAACAAAACGGAGTCACCTAGTGCAG | 17600 fluorescence intensity (a.u.)
TTCTTATTTGCAAGTATACTGTTTTGCTTTTCTCTCTAATCGGAGTCACCTAGTGCAG | 9690 fluorescence intensity (a.u.)
TGGGGCTTCTGGTGTGCTCGGTGGTGTTCGCCGCGGCGGCCGGAGTCACCTAGTGCAG | 14200 fluorescence intensity (a.u.)
AAATATGGTGGGCCCCACATGGCTGCGCCTCAAGCTTCTCCGGAGTCACCTAGTGCAG | 9100 fluorescence intensity (a.u.)
ACTGGCTTTGCTATGATCTTTTGCTATCGCCCAACCGTTACGGAGTCACCTAGTGCAG | 8690 fluorescence intensity (a.u.)
TGTTGATTTTTTAAAATATGTTTGACCGTTCGTCTTATTCCGGAGTCACCTAGTGCAG | 10700 fluorescence intensity (a.u.)
TTATCAAATTCCGATCAAATCATTCCTCGTCGGCGTCCATCGGAGTCACCTAGTGCAG | 8880 fluorescence intensity (a.u.)
GCGGAGGAAAGGTGGGGTGGTAAAAAACGGAAAAACCGGACGGAGTCACCTAGTGCAG | 8960 fluorescence intensity (a.u.)
GATGAGTGGTGATTGGTGAAGATATCTGGTGGTTTTGGGACGGAGTCACCTAGTGCAG | 8630 fluorescence intensity (a.u.)
TTAGATGTGGCCAGTTTTGATTTCTAGCTTATAGGATCGTCGGAGTCACCTAGTGCAG | 9000 fluorescence intensity (a.u.)
CTCTCTTCTTCTTCCTCGCTTTGCTTGGGTTGGGTTGGAGCGGAGTCACCTAGTGCAG | 14800 fluorescence intensity (a.u.)
ATCTGCCTAACGTAAAATGCACTATATTCTGTTTTGTTCTCGGAGTCACCTAGTGCAG | 8370 fluorescence intensity (a.u.)
AGTACATGGGCTTTCCATAATTGGTTTATACGTGGTTATTCGGAGTCACCTAGTGCAG | 8260 fluorescence intensity (a.u.)
CCGCGGTGGGGCATGGTGGTGAGGTGGGAGGGAGGGAGCTCGGAGTCACCTAGTGCAG | 17100 fluorescence intensity (a.u.)
